Measured values reported in PubChem BioAssay AID1347076 (National Center for Advancing Translational Sciences (NCATS), 2019).
Among all 400,000 compounds or so, about 13,000 (3.2%) were called active. Entries that show only a call come without a potency. About 18% were inconclusive and are not listed. This is one part of a sample in which actives are shown more often than they occur. Calls follow the shape of the dose curve; as a rule, active = well fitted cell-killing curve with a large enough effect; inconclusive = small, poorly fitted or top-dose-only effect, or effect the other way; inactive = flat fitted curve, though single readings scatter.

test: qHTS assay for MDR1-selective chemotherapeutics: Primary screen using the drug-selected MDR subline cells KB-V1; details: KB-V1 MDR cells viability, CellTiter-Glo, 72 h; series mostly up to 46.1 µM; also: nearly all actives have a fitted effect of over 60% in size
Procedure, shortened: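 KB-V1, DMEM (no phenol red) + 10% FBS; cpd pin-transferred, titration series; 72 h, 37 degrees C; CellTiter-Glo, luminescence. Data normalized, curve-fit.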
Potency is read from the fitted curve at half-maximal effect.

Structure (SMILES)	Potency
COc1cc2[nH]c(O)c(C=O)c2cc1OC	inactive
O=C(NN1C(=O)C2C(C1=O)C1C=CC2C12CC2)c1ccccc1Cl (stereo unspecified)	inactive
Cc1ccc(C)c(C(O)c2ncc(-c3cccc4ccccc34)[nH]2)c1 (stereo unspecified)	inactive
CN(Cc1c(F)cccc1Cl)C(=O)COC(=O)Cn1cnc2ccccc2c1=O	inactive
CN(C)c1ccc(C=Nc2ccc(/C=C/c3ccnc4ccccc34)cc2)cc1	inactive
COCCCNc1ccn2nc(-c3ccc(CC(C)C)cc3)cc2n1	inactive
Cc1cc(-c2n[nH]c(=S)n2/N=C/C(Br)=C/c2ccccc2)n[nH]1	10.3 µM (active)
NCCCCC(C(=O)O)N(C(=O)OCc1ccccc1)C(=O)OCc1ccccc1 (stereo unspecified)	inactive
CC1(C(=O)NS(=O)(=O)c2ccc(C#N)cc2)CCN1C(=O)c1ccc(C2CCCCC2)cc1 (stereo unspecified)	inactive
Cc1ccc2cccc([N+](=O)[O-])c2n1	inactive
O=C(C[C@H]1CC[C@@H](NC(=O)c2ccncc2)[C@@H](CO)O1)NCC1CC1	inactive
O=C(CSc1nnc(-c2ccncc2)n1-c1ccccc1)Nc1ccc(Cl)c(Cl)c1	inactive
CCc1ccc(N(CC(=O)Nc2sc3c(c2C(=O)OC)CCCC3)S(C)(=O)=O)cc1	9.2 µM (active)
CC1(C(=O)Nc2ccccc2Br)CCN1C(=O)CC1CC1 (stereo unspecified)	inactive
O=C(CCC1CCCC1)N=C1SC2CS(=O)(=O)CC2N1Cc1ccccc1 (stereo unspecified)	inactive
Cc1ccc(-c2cc(-c3coc4ccccc4c3=O)c3c(n2)-c2cc(Cl)ccc2OC3)cc1	inactive
CCOC(=O)N1CCN(C(=O)c2ccc3c(c2)N(Cc2ccc(C)cc2)CCS3)CC1	3.26 µM (active)
CCn1c(SCC(=O)Nc2ccccc2F)nc2c(c1=O)SC(C)C2 (stereo unspecified)	inactive
Cc1c(C(=O)Nc2ccccc2)sc2nc3n(c(=O)c12)CCCCC3	inactive
Cc1ccc(F)cc1NC(=O)CCSc1nc(-c2ccco2)cc(C(F)(F)F)n1	inactive
CCNC(=O)CC1C(=O)N(c2ccc(F)cc2)C(=O)N1Cc1cccs1 (stereo unspecified)	inactive
Clc1ccc(-n2nnnc2CN2CCCCC2)cc1Cl	13 µM (active)

Structure (SMILES)	Potency
CCCCC(CCC(=O)Nc1ccc(C(=O)OCC)cc1)C(=O)O (stereo unspecified)	inactive
CC(=O)NC(=S)NNC(=O)c1ccc(Br)cc1	inactive
O=C(NC1CCCC1)C1CCN(C(=O)Nc2cccc(Cl)c2)CC1	inactive
O=C(Nc1cnn(Cc2ccc(Cl)cc2)c1)C1CCCC1	20.6 µM (active)
CC(=O)Nc1cccc(C(=O)OCC(=O)Nc2nnc(-c3ccccc3)o2)c1	inactive
Cc1ccc(C)c(S(=O)(=O)N2CCN(c3ncnc4sccc34)CC2)c1	7.31 µM (active)
Cc1cc(NC(=O)c2cc(-c3cccs3)on2)nn1Cc1ccc(Cl)cc1	9.2 µM (active)
Oc1ccc(-c2nc3ccccc3nc2-c2ccc(O)cc2O)c(O)c1	inactive
Cc1ccc(S(=O)(=O)N2CCOCC2)cc1NC(=O)c1ccncc1	inactive
O=C(NC1CCCCCC1)C1CCN(C(=O)c2ccc(Cl)cc2)CC1	14.6 µM (active)
Cc1ccc(CNC(=O)Nc2nnc([C@H]3C[C@H](O)[C@@H](CO)O3)s2)cc1	inactive
CN(C)CCNC(=O)c1ccc(Cl)c2cc3ccccc3nc12	2.06 µM (active)
CCC(C(=O)Nc1c(C)cccc1C)n1c(-c2cc(C)cs2)nc2ccccc21 (stereo unspecified)	inactive
Cc1ccc(S(=O)(=O)c2c(N)n(C)c3nc4ccccc4nc23)cc1	inactive
Cn1cc(S(=O)(=O)N2CCCCCC2)cc1C(=O)N1CCN(c2ccc(F)cc2)CC1	inactive
FC(F)(F)c1ccccc1Cc1c(-c2ccccc2)nc2c3ccccc3ccn12	inactive
C[C@H](CO)N1C[C@H](C)[C@@H](CN(C)C(=O)c2cnccn2)Oc2ncc(Br)cc2C1=O	inactive
CC(=O)NCCNC(=O)c1cc(-c2cccc3ccccc23)nc2ccccc12	inactive
Cc1cccc(-c2nc(SCC(=O)Nc3cc(C)on3)c3c(=O)n(C)c(=O)n(C)c3n2)c1	inactive
COc1ccc(C=C2CCC3C(CCCC34OCCO4)C2=O)cc1 (stereo unspecified)	inactive
NC1=NC(=O)C(Cc2cccc(Cl)c2Cl)S1 (stereo unspecified)	18.4 µM (active)
O=C(C1CCC1)N1CCN(c2ccccc2)CC1	inactive

Structure (SMILES)	Potency
COc1ccc(CC(=O)Nc2ccc(-c3nc4ccccc4s3)c(C)c2)cc1	inactive
COc1ccccc1CNC(=O)NCc1noc2ccc(C)cc12	inactive
CCOC(=O)c1nnn(CC(=O)Nc2cccc(F)c2)c1C(=O)OCC	inactive
Cc1nnc(NC(=O)Nc2ccc(Cl)c(Cl)c2)s1	18.4 µM (active)
N#CNC1=NCN(CCc2ccccc2)CN1	inactive
CC(C)Cc1ccc(S(=O)(=O)N2CCN(C(=O)c3ccco3)CC2)cc1	7.31 µM (active)
O=c1[nH]c(=O)n(Cc2ccco2)c2c1C(C(F)(F)F)(C(F)(F)F)N=C(c1ccco1)N2	inactive
COc1ccc(-c2ccc(CN3C(C(C)C)C(=O)N(Cc4cn(CC5CCCCC5)nn4)CCS3(=O)=O)cc2)cn1 (stereo unspecified)	inactive
Clc1cccc[n+]1CCCC[n+]1ccccc1Cl	inactive
COc1ccc(C2CC(c3cccs3)=NN2C(=O)CCC(=O)O)cc1OC (stereo unspecified)	inactive
CCCC(NCC(=O)Nc1ccccc1C(=O)NC1CC1)c1ccccc1 (stereo unspecified)	inactive
O=C(COc1ccccc1F)Nc1nc(-c2ccccn2)cs1	4.61 µM (active)
Cc1ccccc1N1CCN(CC(=O)NCc2ccc(Cl)cc2)CC1	inactive
CC1(C(=O)NCc2ccc3c(c2)OCO3)CCN1CCc1ccccc1 (stereo unspecified)	inactive
COc1ccc(N(CC(=O)NCCc2ccc(Cl)cc2)S(=O)(=O)c2c(C)nn(C)c2C)cc1	inactive
CCc1ccc(NC(=O)c2ccc(Cn3cc([N+](=O)[O-])cn3)cc2)cc1	4.61 µM (active)
Cc1cc(C)nc(NS(=O)(=O)c2ccc(NC(=O)c3cc(=O)c4ccc(C)c(C)c4o3)cc2)n1	inactive
COC(=O)c1cc(NC(=O)c2cc(C(C)(C)C)nn2Cc2cccc(C)c2)ccc1N1CCOCC1	8.2 µM (active)
O=C(CCN1CCCCC1)Nc1ccc(F)c(F)c1	inactive
COc1ccc(CCNC(=O)c2cc(-c3ccc4c(c3)OCO4)on2)cc1OC	inactive
Cc1c(CCO)sc[n+]1CC(=O)c1ccc2ccccc2c1	inactive
Cn1c(SCC(=O)OC2CCCCC2)nnc1-c1ccc(S(=O)(=O)N2CCCC2)cc1	inactive
